Experimental data: the supplement of paper PMC10681739

Legend:
[1] = target: T1, ETS1 (UniProt P14921); assay: ETS1 binding intensity (PBM fluorescence), ETS1 alone (arbitrary fluorescence units); higher = stronger binding; conditions: ETS1 concentration 1 nM; RUNX1 concentration 0 nM
T1 sequence: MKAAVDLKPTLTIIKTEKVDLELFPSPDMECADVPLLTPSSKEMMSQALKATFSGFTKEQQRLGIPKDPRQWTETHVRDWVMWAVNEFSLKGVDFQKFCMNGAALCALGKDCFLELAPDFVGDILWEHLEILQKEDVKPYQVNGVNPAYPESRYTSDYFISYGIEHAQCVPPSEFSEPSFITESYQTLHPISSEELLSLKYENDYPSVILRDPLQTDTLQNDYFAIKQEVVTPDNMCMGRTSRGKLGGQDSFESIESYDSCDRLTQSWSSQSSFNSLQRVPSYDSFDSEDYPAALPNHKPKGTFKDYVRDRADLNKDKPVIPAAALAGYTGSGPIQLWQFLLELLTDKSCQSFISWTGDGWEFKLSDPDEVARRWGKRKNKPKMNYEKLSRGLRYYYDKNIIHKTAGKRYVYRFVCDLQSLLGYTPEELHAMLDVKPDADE

[2] = target: RUNX1 (UniProt Q01196); assay: RUNX1 binding intensity (PBM fluorescence), RUNX1 alone (arbitrary fluorescence units); higher = stronger binding; conditions: RUNX1 concentration 2 nM; ETS1 concentration 0 nM
Method: (§1)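 Cooperative gcPBM on 36-bp genomic probes with neighbouring ETS1 and RUNX1 sites. Recombinant human RUNX1 (2 nM) was incubated alone or with ETS1 (25 nM) and detected with anti-RUNX1 antibody plus Alexa488 secondary. Values are medians over 4 replicate spots; the RUNX1+ETS1 data were normalised to the RUNX1-only data. The probes sit in constant array flanks that are not printed.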

[3] = target: RUNX1 (UniProt Q01196); assay: RUNX1 binding intensity (PBM fluorescence) in presence of ETS1, normalised to RUNX1-only experiment (arbitrary fluorescence units); higher = stronger binding; conditions: RUNX1 concentration 2 nM; ETS1 concentration 25 nM
Method: as §1
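Wherever RUNX1 binding intensity (PBM fluorescence) in presence of ETS1, normalised to RUNX1-only experiment is given: Full-length recombinant human ETS1 or RUNX1 bound to double-stranded 36-bp genomic probes on microarrays, detected by protein-specific primary antibody and Alexa488 secondary, spot fluorescence as median of four replicate spots.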
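Wherever RUNX1 binding intensity (PBM fluorescence), RUNX1 alone is given: Full-length recombinant human RUNX1 bound to double-stranded 36-bp genomic probes on a high-density microarray, scored as Alexa488 fluorescence per spot via anti-RUNX1 antibody, median of four replicate spots.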

Chain of RUNX1 (Q01196 whole entry): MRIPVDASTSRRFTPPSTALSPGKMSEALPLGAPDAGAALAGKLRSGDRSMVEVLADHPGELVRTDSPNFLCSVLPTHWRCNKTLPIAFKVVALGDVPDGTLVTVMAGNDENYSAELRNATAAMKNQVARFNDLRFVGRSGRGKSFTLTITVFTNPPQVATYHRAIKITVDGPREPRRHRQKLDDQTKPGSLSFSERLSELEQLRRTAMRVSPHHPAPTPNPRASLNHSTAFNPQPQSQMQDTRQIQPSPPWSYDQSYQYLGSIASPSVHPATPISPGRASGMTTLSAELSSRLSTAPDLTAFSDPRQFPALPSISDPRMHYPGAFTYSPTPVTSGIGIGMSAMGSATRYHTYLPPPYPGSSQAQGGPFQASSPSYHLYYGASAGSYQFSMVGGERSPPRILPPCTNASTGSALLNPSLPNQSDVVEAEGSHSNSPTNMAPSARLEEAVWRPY

CCCGCTCACGCCGGAAGTGGTTTGCGTTTTCAAGAT
ETS1 binding intensity [1]: 14400 | RUNX1 binding intensity [2]: 741 | RUNX1 binding intensity [3]: 7390

AGTTGGTTCCTTCCGGTGGGTTTGTGGGTTTGGGGT
ETS1 binding intensity [1]: 1420 | RUNX1 binding intensity [2]: 870 | RUNX1 binding intensity [3]: 2390

CTCAGGGTACCAGGATGTGGTTTAGCTTAGGGGTGG
ETS1 binding intensity [1]: 1840 | RUNX1 binding intensity [2]: 980 | RUNX1 binding intensity [3]: 2310

CTCACAGAGCAAGTAGGATGTGGTTTCCAGGGGCTG
ETS1 binding intensity [1]: 781 | RUNX1 binding intensity [2]: 800 | RUNX1 binding intensity [3]: 1180

TAGCCACGAACCGGAAACGTTAAACCACAGCTCCGT
ETS1 binding intensity [1]: 9650 | RUNX1 binding intensity [2]: 994 | RUNX1 binding intensity [3]: 5730

TATCTCCTATCTCCAGGAAGTGGTTAGCCCTAGGAG
ETS1 binding intensity [1]: 3210 | RUNX1 binding intensity [2]: 811 | RUNX1 binding intensity [3]: 1870

GAGGGGGAGGTTTCCGGGGCCTGTGGTTACTACACT
ETS1 binding intensity [1]: 438 | RUNX1 binding intensity [2]: 943 | RUNX1 binding intensity [3]: 1910

AGGGAAGCAGGAAGTGACTGCGGGAGTGGAGCCGGC
ETS1 binding intensity [1]: 3920 | RUNX1 binding intensity [2]: 677 | RUNX1 binding intensity [3]: 1080

TTACACAACAGGAAACTATGTTTAGCGGTTAATCCA
ETS1 binding intensity [1]: 2490 | RUNX1 binding intensity [2]: 885 | RUNX1 binding intensity [3]: 1580

GGCCTTCATTACACAGGATGCGGTTGAAATGCATCA
ETS1 binding intensity [1]: 4110 | RUNX1 binding intensity [2]: 931 | RUNX1 binding intensity [3]: 1630

GGACAGGAAGTTCCTGCAGCTTCTACCACAAACCTA
ETS1 binding intensity [1]: 2450 | RUNX1 binding intensity [2]: 829 | RUNX1 binding intensity [3]: 1420

CCCGGCCACTTCCGCCTATTGCGGGCGTCGGCTAGG
ETS1 binding intensity [1]: 1440 | RUNX1 binding intensity [2]: 745 | RUNX1 binding intensity [3]: 4310

GCCTGTCGCAGGAACGGAAGTGGTTACGGCCCTAGT
ETS1 binding intensity [1]: 8480 | RUNX1 binding intensity [2]: 830 | RUNX1 binding intensity [3]: 3500

GCCTGAGCGGAAACCCGGCGCCACCACAAGATGGCA
ETS1 binding intensity [1]: 637 | RUNX1 binding intensity [2]: 990 | RUNX1 binding intensity [3]: 1200

GCCGCTGCCTCTTCCTGTGTGGTTTTTCAGGGCTTA
ETS1 binding intensity [1]: 651 | RUNX1 binding intensity [2]: 1050 | RUNX1 binding intensity [3]: 2920

GTGGGGCAGGATGTGCTTGCCTGGCTGCGGTTGGAC
ETS1 binding intensity [1]: 2170 | RUNX1 binding intensity [2]: 877 | RUNX1 binding intensity [3]: 2230

CAAGCCAGGAAGAGGGCCCTCACCAGAAACCGCACT
ETS1 binding intensity [1]: 407 | RUNX1 binding intensity [2]: 907 | RUNX1 binding intensity [3]: 1150

GAGGGACAGGATGCCGCCAGGAACCACAAGAGCTTC
ETS1 binding intensity [1]: 996 | RUNX1 binding intensity [2]: 844 | RUNX1 binding intensity [3]: 1300

GCTCATTTCCTGGCCGCTCCTGGGCTTCGCGGTGAG
ETS1 binding intensity [1]: 498 | RUNX1 binding intensity [2]: 834 | RUNX1 binding intensity [3]: 1730

CCTGACTTCCTCCTCCCCCTCCCGCCACAATTCCGC
ETS1 binding intensity [1]: 1240 | RUNX1 binding intensity [2]: 1620 | RUNX1 binding intensity [3]: 2880

AAACCAGAGAGGAAGTGGCACCACATGGCCAGACTG
ETS1 binding intensity [1]: 2030 | RUNX1 binding intensity [2]: 755 | RUNX1 binding intensity [3]: 1140

CTTTGCAGGAAGCTGGGGTTCACCCACAGCCTTGTT
ETS1 binding intensity [1]: 749 | RUNX1 binding intensity [2]: 729 | RUNX1 binding intensity [3]: 878

CCTTTACGTTTTCCTGTTGCGGGTTCTATCGCTCTG
ETS1 binding intensity [1]: 506 | RUNX1 binding intensity [2]: 1600 | RUNX1 binding intensity [3]: 3260

AGGCAAACTACAGGAAGATCCTGCCCGCAACTTGGT
ETS1 binding intensity [1]: 454 | RUNX1 binding intensity [2]: 785 | RUNX1 binding intensity [3]: 931

GGCCTCGGCCACATCCGGGTTCCACCGCAGATTCGG
ETS1 binding intensity [1]: 1850 | RUNX1 binding intensity [2]: 819 | RUNX1 binding intensity [3]: 6490

CTCCGCCTTTCACTTCCTAGTAACCGCCCTCCCTTG
ETS1 binding intensity [1]: 522 | RUNX1 binding intensity [2]: 2190 | RUNX1 binding intensity [3]: 2400

GCGCGGCCCGGAAGGGGGTAACCGCTGAGTCTTTGA
ETS1 binding intensity [1]: 794 | RUNX1 binding intensity [2]: 784 | RUNX1 binding intensity [3]: 1010

AGCTGCATTTCCGGGCAGGCAATGAAACCACAGAGT
ETS1 binding intensity [1]: 1100 | RUNX1 binding intensity [2]: 918 | RUNX1 binding intensity [3]: 2370

TTATTTCCGGTGTTGATCTTTTTAGTGGTACCAGGC
ETS1 binding intensity [1]: 3400 | RUNX1 binding intensity [2]: 1070 | RUNX1 binding intensity [3]: 2990

AGGCTGTGGCGGAAGTGGTCGCGTTACCGCTTGTTT
ETS1 binding intensity [1]: 6340 | RUNX1 binding intensity [2]: 712 | RUNX1 binding intensity [3]: 3760

CTGAGCCGGATGTTACTGGTTAGTGGTTTTCTTTAT
ETS1 binding intensity [1]: 3290 | RUNX1 binding intensity [2]: 917 | RUNX1 binding intensity [3]: 1560

GCTGGTATGGCAGGAAGTTTCTCACCACAGTATACT
ETS1 binding intensity [1]: 3540 | RUNX1 binding intensity [2]: 780 | RUNX1 binding intensity [3]: 1160

ATGAGCTATTTCCTGCCTTGTGGTCAGAGCCAGACT
ETS1 binding intensity [1]: 1640 | RUNX1 binding intensity [2]: 1050 | RUNX1 binding intensity [3]: 4330

GAACCTGGGAGGCGGAAGTTGCGGTTAGCCGAGATC
ETS1 binding intensity [1]: 6030 | RUNX1 binding intensity [2]: 13500 | RUNX1 binding intensity [3]: 56300

GGTGCCTGGGGAGGATGTGGGCTGACTGGGAGGGGT
ETS1 binding intensity [1]: 870 | RUNX1 binding intensity [2]: 869 | RUNX1 binding intensity [3]: 974

GGACCGGTGTCTGGCGGATGCGGTCGTGAAGATAGG
ETS1 binding intensity [1]: 1200 | RUNX1 binding intensity [2]: 710 | RUNX1 binding intensity [3]: 1130

ACTGAACAAACCGGATGTGGTTGCCACCTGCAATCT
ETS1 binding intensity [1]: 19800 | RUNX1 binding intensity [2]: 848 | RUNX1 binding intensity [3]: 21800

AGACGGGACCGGAAGCCGGGCCGCAGGCGGCCGGGC
ETS1 binding intensity [1]: 5400 | RUNX1 binding intensity [2]: 811 | RUNX1 binding intensity [3]: 1240

TTTCTGACACTCTCAGGATGTGGGTTTTCACACTGT
ETS1 binding intensity [1]: 1190 | RUNX1 binding intensity [2]: 828 | RUNX1 binding intensity [3]: 1320

TCAATGACAGGAAGTTTTTAAACCACATACGGCTAA
ETS1 binding intensity [1]: 2780 | RUNX1 binding intensity [2]: 904 | RUNX1 binding intensity [3]: 1810

GACCAATGTAAACAAGGATGTGGGTTCTCCGGCCAC
ETS1 binding intensity [1]: 784 | RUNX1 binding intensity [2]: 785 | RUNX1 binding intensity [3]: 1190

CAGGGCACCTCCTACTTCCCCCCGCAGATAACTACC
ETS1 binding intensity [1]: 875 | RUNX1 binding intensity [2]: 999 | RUNX1 binding intensity [3]: 906

GCGAGGAGACAACTTCCTTTTGTGGTCTGACCCTGG
ETS1 binding intensity [1]: 638 | RUNX1 binding intensity [2]: 857 | RUNX1 binding intensity [3]: 1970

AGTAGAGGAGGAAGTTAAATGTGGTTTTCTGGGTGG
ETS1 binding intensity [1]: 864 | RUNX1 binding intensity [2]: 857 | RUNX1 binding intensity [3]: 1130

GTTCTCCTTCCTGTGCCGAGTGTGGTTTGCTATCAA
ETS1 binding intensity [1]: 580 | RUNX1 binding intensity [2]: 1250 | RUNX1 binding intensity [3]: 2400

CTTAGAGTACCAGGATGTGGTTTGGCCTGGGGGTGG
ETS1 binding intensity [1]: 1790 | RUNX1 binding intensity [2]: 1000 | RUNX1 binding intensity [3]: 1800
